Screening data as filed in PubChem.
Hits are enriched below; roughly 4.7% of the tested compounds scored in any of these assays.
RecA splice inh: blocks M. tuberculosis RecA intein splicing; P9WHJ3; cell-free RecA intein splicing, fluorescence; inhibition, % (no concentration beside the values); 290,000 compounds, 0.75% hits; in the data active = inhibition above about 30%;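 also: 0% = vehicle wells and 100% = reference inhibitor control wells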
3CLpro inhibitor: SARS-CoV 3CLpro protease inhibition. P0C6X7. recombinant SARS-CoV 3CLpro, quenched FRET peptide cleavage. inhibition, % at 6 µM. 290,000 compounds, 0.14% hits. AID 1706; in the data active = inhibition above about 12%
FBA Mtb inh: Mtb fructose-bisphosphate aldolase inhibition | inhibition, % at 1 µM | 360,000 compounds, 2.3% hits | purified M. tuberculosis FBA, fluorescence read-out | AID 588726 | P9WQA3;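 also: 0% = vehicle and 100% = reference inhibitor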
Target sequence (P9WQA3 whole entry, looked up): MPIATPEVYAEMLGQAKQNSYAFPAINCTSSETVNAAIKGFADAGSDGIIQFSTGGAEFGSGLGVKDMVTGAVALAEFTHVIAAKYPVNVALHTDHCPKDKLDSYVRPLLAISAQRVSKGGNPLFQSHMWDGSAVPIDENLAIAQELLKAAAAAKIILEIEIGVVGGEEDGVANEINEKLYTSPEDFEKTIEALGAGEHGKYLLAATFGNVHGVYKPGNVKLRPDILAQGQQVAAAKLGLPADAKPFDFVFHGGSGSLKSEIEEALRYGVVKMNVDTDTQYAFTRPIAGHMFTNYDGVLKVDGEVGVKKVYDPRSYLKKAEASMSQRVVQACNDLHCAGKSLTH
GDH-TPI counter-1: counter-screen for M. tuberculosis FBA inhibitors: GDH-TPI coupled enzymes | GDH-TPI coupled enzyme counterscreen, NADH absorbance | inhibition, % at 4.8 µM | 360,000 compounds, 1.2% hits; in the data active = inhibition above about 30%;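 also: 0% = DMSO wells and 100% = wells lacking the enzyme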
DUSP3 inh: inhibitors of human VHR1 phosphatase (DUSP3). recombinant VHR phosphatase, pNPP absorbance. inhibition, % at 13.3 µM. 290,000 compounds, 0.52% hits. AID 1654; in the data active = inhibition above about 50%
Target sequence (P51452 whole entry, looked up): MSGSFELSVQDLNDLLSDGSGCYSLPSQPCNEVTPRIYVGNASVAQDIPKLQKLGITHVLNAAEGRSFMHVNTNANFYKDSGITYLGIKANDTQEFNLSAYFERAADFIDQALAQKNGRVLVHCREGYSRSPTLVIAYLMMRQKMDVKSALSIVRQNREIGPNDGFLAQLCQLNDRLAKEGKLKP
CCHFV vOTU inh: blocks the CCHF virus ovarian tumor domain protease | CCHFV vOTU protease, Pep-AMC fluorescence | inhibition, % at 11.5 µM | 370,000 compounds, 0.55% hits | AID 651958; in the data active = inhibition above about 30%; also: 0% = vehicle wells with enzyme and 100% = no enzyme wells
Mtb FBA confirm: Mtb FBA inhibition, confirmed; shares compounds with FBA Mtb inh; purified M. tuberculosis FBA, fluorescence read-out; inhibition, % at 1 µM; 5,600 compounds, 78% hits;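 also: 0% = vehicle wells and 100% = reference inhibitor wells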
GDH-TPI counter-2: inhibits GDH-TPI coupling enzymes, flagging Mtb FBA hits; inhibition, % at 1 µM; 5,600 compounds, 81% hits; GDH-TPI coupled enzyme counterscreen, fluorescence; AID 652141; shares compounds with FBA Mtb inh; in the data active = inhibition above about 10%
GDH-TPI DR: inhibits GDH-TPI coupling enzymes in dose response; GDH-TPI coupled enzyme assay, fluorescence, artifact counterscreen; IC50, µM; 170 compounds, 79% hits; shares compounds with FBA Mtb inh; call rule not given here
* = called active by the depositor; i = inactive; . = not tested or not shown; + = active, no number; ! = not active in a repeat. Rule as the data show it, unless noted: active = inhibition above about 27%; inactive = the rest.

SMILES	RecA splice inh	3CLpro inhibitor	FBA Mtb inh	GDH-TPI counter-1	DUSP3 inh	CCHFV vOTU inh	Mtb FBA confirm	GDH-TPI counter-2	others
CCNC(=O)Nc1cc(OC)c(OC)cc1C(=O)O	-1	2	45*	20	4	-8	89*	78*
CCCN(CC(=O)Nc1ccccc1C)C(=O)COc1c(Cl)cccc1Cl	0	.	0	-7	.	-3	.	.
Cc1nc2c(-c3ccc(Cl)cc3)c(C)[nH]n2c(=O)c1Cc1ccccc1	-5	6	39*	-2	30	-4	2	3
Cc1c(C(=O)OCC(=O)NCCN2C(=O)CSC2=O)oc2c1ccc1ccccc12	-1	-1	63*	12	-1	-24	160*	134*
O=c1oc2ccccc2cc1-c1ccccc1	1	-2	31*	17	13	-10	11	2	GDH-TPI DR=5.2*
COc1ccc(C(=O)Nc2ccc(F)cc2F)cc1OC	1	-8	0	-2	15	-11	.	.
N=C1/C(=C/c2ccc(-c3cccc(C(=O)O)c3)o2)C(=O)N=C2SC(CC(=O)N3CCOCC3)=NN12	-4	-4	-7	8	-42	11	.	.
Cc1ccc2cc(C#N)c(NCCNC(=O)C3CC3)nc2c1C	-28	-1	32*	-2	-10	-22	133*	111*
N#Cc1c2c(c(NCCCN3CCOCC3)n3c1nc1ccccc13)CCC2	-129	-5	27*	14	25	3	52*	60*
COc1ccccc1-c1cc(NC=O)c2ncc(-c3ccc(S(C)(=O)=O)cc3)n2c1	.	.	104*	19	.	-33	+	+
COc1ccc(CNc2nc(C)cc(C)c2C#N)cc1	.	0	29*	19	-10	-13	40*	26*
COC(=O)c1ccc(N/C=C/C(=O)c2ccc(OC)c(OC)c2)cc1	-17	2	7	1	-1	21	.	.
CCN1CCSc2ccc(C(=O)NCc3ccc(OC(C)C)cc3)cc21	0	3	42*	15	53*	-40	81*	56*
CCN(CC)c1ccc(/C=N/Nc2ccc(C)cc2)c(O)c1	.	2	-6	7	8	-1	.	.
CCCCOc1ccccc1C1NC(=O)CCC1[N+](=O)[O-] (configuration not stated)	0	1	3	5	11	-3	.	.
COC(CNC(=O)CCc1c(C)nc2c(c(C)nn2-c2ccc(C)cc2)c1C)OC	2	-1	40*	19	-20	-9	-12	-12
CN(C)c1ccc(/C=C/c2ccc3c4ccccc4ccc3[n+]2-c2ccccc2)cc1	.	-3	36*	9	17	0	122*	101*
CCOC(=O)c1oc2nc3c(cc2c1N)CCCC3	1	3	25	-10	1	-8	.	.
COc1ccccc1-c1nc2ccccc2nc1-c1ccccc1OC	5	3	28*	11	2	-1	166*	140*
Cc1ccc(NC(=S)NC(NC(=O)c2ccco2)C(Cl)(Cl)Cl)cc1 (configuration not stated)	9	0	1	8	19	1	.	.
CCCCNC(=O)Cn1nc(Cc2ccncc2)c2ccccc2c1=O	4	-4	1	0	-5	-11	.	.
CC(C)(C)c1ccc(OCC(=O)N/N=C/c2ccc(N3CCOCC3)cc2)cc1	-1	3	27*	23	1	12	62*	43*
COC1=C[C@H](C(=O)NCc2ccc(Br)cc2)C(C)C(c2ccccc2)CC1=O (some centres not stated)	.	.	.	.	.	6	.	.
COc1ccccc1N1CCN(C(=O)CCCN2C(=O)c3cccc4cccc(c34)C2=O)CC1	2	2	-1	19	3	13	.	.
CCS(=O)(=O)N1CCc2nc(-c3ccccc3)sc2C1	2	3	8	-13	2	-10	.	.
SMILES	RecA splice inh	3CLpro inhibitor	FBA Mtb inh	GDH-TPI counter-1	DUSP3 inh	CCHFV vOTU inh	Mtb FBA confirm	GDH-TPI counter-2	others
Cc1ccc(C(=O)NCC(c2ccc(F)cc2)N2CCOCC2)cc1 (configuration not stated)	-1	1	-2	-14	4	-14	.	.
Cc1cccc(S(=O)(=O)NC(=O)C2(C)CCN2C(=O)c2cccc(F)c2)c1 (configuration not stated)	.	.	1	12	.	2	.	.
Cc1ncc([N+](=O)[O-])n1CC(C)O (configuration not stated)	1	-1	-3	17	16	1	.	.
NCCNc1ccc([N+](=O)[O-])c(NC2CC2)c1	2	3	-6	0	3	-2	.	.
COc1ccc2c(CC(=O)N[C@@H](Cc3ccccc3)C(=O)O)cc(=O)oc2c1	-3	2	101*	18	-29	-48	100*	86*
COc1ccc2cc3cc(C(=O)N4CCN(C5CCCCC5)CC4)oc3nc2c1	-1	-8	50*	9	12	.	23	5	GDH-TPI DR=1.7*
Nc1c(C(=O)NCc2ccco2)c2nc3ccccc3nc2n1CCN1CCCCC1	i	-2	91*	18	2	-87	13	5	GDH-TPI DR=1.6*
Cc1ccc(S(=O)(=O)c2c(N)n(NC(=O)c3ccco3)c3nc4ccccc4nc23)cc1	4	-3	35*	19	37	-96	-3	0
Cc1ccc(-n2nc3ccc(N)cc3n2)c(C)c1	4	5	100*	20	7	-128	+	+
COc1ccc(-c2nc3ccccc3[nH]2)cc1	11	1	16	8	24	0	.	.
COCCNC(=O)/C(C#N)=C/c1c(N2CCCCCC2)nc2ccccn2c1=O	-2	-1	87*	25	10	0	45*	47*
COc1cc2c(ccc3c4cc(OC)c(OC)cc4c[n+](C)c23)cc1O	.	.	-5	28	.	19	.	.
CC(=O)COc1ccc2c(-c3cccc([N+](=O)[O-])c3)cc(=O)oc2c1	-2	2	36*	5	38	1	108*	74*
CCOP(=O)(OCC)c1nc(-c2ccccc2)oc1NCc1ccccc1	9	2	82*	8	-4	-26	24	13*
Cc1cccc(C)c1NC(=O)CNC(=O)c1ccc(NS(=O)(=O)c2ccc3[nH]c(=O)[nH]c3c2)cc1	0	.	0	4	.	6	.	.
Cc1nc2nc(Cc3ccccc3)[nH]n2c(=O)c1Cl	8	-3	29*	-7	7	1	49*	50*
CCOC(=O)/C(C#N)=C1\CCCN1CC(N)=S	.	6	-1	6	15	6	.	.
COc1cc2c3nc4n(c(=O)c3n(CC(=O)NCC3CCCO3)c2cc1OC)CCS4 (configuration not stated)	1	5	63*	14	-2	-9	180*	174*
COc1ccc(C(O)c2ncc(-c3ccc4ccccc4c3)[nH]2)cc1 (configuration not stated)	.	.	32*	5	.	13	+	+
